Data published in PubChem BioAssay (NCI).
Values joined by “and” are separate entries in the source; they are usually repeats but may differ in a detail not shown here. Identical values can stand only once. About 83,000 compounds went through this panel and 20% of them were active in at least one assay; those are over-represented in the sample as a whole.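 Percent growth is the endpoint: 0 to 100 indicates growth inhibition (40 means 60% inhibition), 0 means no net growth, and negative values indicate cell death.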 Active and inactive are the calls of the source. How the source made its calls: active means growth percent below 10; inactive means the rest.

Test system: MCF7 breast
Experiment: NCI-60 one-dose screen, 48 h (100 = growth as untreated, 0 = no growth, -100 = all killed)
Settings: 10 µM unless noted

Row | SMILES | growth
1 | COc1ccc2nc(N/N=C/c3ccc(C)s3)cc(C)c2c1 | -92.2% [100 µM] (active) and -100% [100 µM] (active)
2 | COC(=O)C(=O)C(C(=O)C(=O)Nc1ccccc1C(C)=O)c1nc2ccc(C(=O)c3ccccc3)cc2[nH]c1=O (centres undefined) | 25.6% [100 µM] (inactive) and 2.25% [100 µM] (active)
3 | CNc1nc2c(C)ccc3[nH]c(N(C)C)nc3c-2n1 | 8.99% [100 µM] (active) and 1.25% [100 µM] (active)
4 | CCn1c2c(c3ccccc3c1=O)C(=O)c1ccccc1-2 | 71.7% [100 µM] (inactive) and 21% [100 µM] (inactive)
5 | N#C/C=C1\C=CC(O)C(O)C1OC1OC(CO)C(O)C(O)C1O (centres undefined) | 92.7% [100 µM] (inactive) and 74.4% [100 µM] (inactive)
6 | Cn1c2c(c3ccccc3c1=O)C(=O)c1ccccc1-2 | 26.8% [100 µM] (inactive) and 7.69% [100 µM] (active)
7 | Cc1ccc(NC(=O)/C(=N\NC(N)=O)c2c(O)c3ccccc3[nH]c2=O)cc1 | 92.8% [100 µM] (inactive) and 85.4% [100 µM] (inactive)
8 | CC1=C2NCN(C)N=C2C(C#N)(C#N)C1(C#N)C#N | -60.6% [100 µM] (active) and -73.1% [100 µM] (active)
9 | COc1ccc2c(c1)N(C(C)=O)CN1C(=O)CCC21 (centres undefined) | 86.1% [100 µM] (inactive) and 85.1% [100 µM] (inactive)
10 | C=C(C)C(=O)OC1CC2(C)OC(=CC2=O)C(C)CC2OC(=O)C(=C)C12 (centres undefined) | -77.3% [100 µM] (active)
11 | Cc1ccc(/C=N/Nc2nncc3ccccc23)s1 | 19% [100 µM] (inactive) and 4.27% [100 µM] (active)
12 | N#CC(=S)Nc1ccc(F)cc1 | 13.1% [100 µM] (inactive) and -70.2% [100 µM] (active)
13 | COc1cc([C@H]2OC[C@@H]3C(c4cc(OC)c5c(c4)OCO5)OC[C@H]23)cc(OC)c1OC (some centres undefined) | 67.2% [100 µM] (inactive) and 7.31% [100 µM] (active)
14 | COC(=O)/C=C\C(C#N)(C#N)N=Cc1ccsc1 | -73.8% [100 µM] (active) and -39.1% [100 µM] (active)
15 | N#CC1(C#N)C2CCCCC23OC(=N)C1(C#N)C(c1ccccc1)O3 (centres undefined) | -47% [100 µM] (active)
16 | OCc1ccccc1OC1OC(CO)C(O)C(O)C1O (centres undefined) | 120% [100 µM] (inactive) and 82.9% [100 µM] (inactive)
17 | COc1cc2oc3c(c(=O)c2c(O)c1/C=C/C(C)C)CCC(C)(C)Oc1cc(O)ccc1-3 | -61% [100 µM] (active) and -100% [100 µM] (active)
18 | COc1ccc2cc1Oc1ccc(cc1)CC1c3cc(OC)c(cc3CCN1C)Oc1c(OC)c(OC)cc3c1C(C2)N(C)CC3 (centres undefined) | 24.7% [75 µM] (inactive) and -97.6% [75 µM] (active)
19 | CCC/C(Cl)=N/OC(=O)Nc1cccc(F)c1 | -73.4% [100 µM] (active) and -100% [100 µM] (active)
20 | Fc1ccc(Nc2nc(Cl)c3[nH]cnc3n2)cc1Cl | 53.5% [100 µM] (inactive) and 7.87% [100 µM] (active)
21 | Cc1ccc(/C=C2/N=C(N/N=C\c3ccccc3)NC2=O)cc1 | 1.56% [100 µM] (active) and 22.5% [100 µM] (inactive)
22 | CC1CC(C(=O)OC2OC(COC3OC(CO)C(OC4OC(C)C(O)C(O)C4O)C(O)C3O)C(O)C(O)C2O)C2CCC3(C)C(=CCC4(C)C3CCC3C(C)(CO)C(O)C(O)CC34C)C2C1C (centres undefined) | -87.6% [100 µM] (active) and -100% [100 µM] (active)
23 | Cc1ccc(NC(=O)/C(Cc2cc(=O)oc3cc(O)ccc23)=N\NC(C)(C)C)cc1C | 117% [100 µM] (inactive) and 97.1% [100 µM] (inactive)
24 | Cc1ccc(NC2=N/C(=C/c3ccccc3)C(Cl)=N2)cc1 | 71.3% [100 µM] (inactive) and 75.4% [100 µM] (inactive)
25 | Cc1ccc(/C=N/Nc2ccccn2)s1 | 13.4% [100 µM] (inactive) and 0.177% [100 µM] (active)
26 | Clc1ccc(C2NN=C3c4ccccc4OCC32)cc1 (centres undefined) | -15.5% [100 µM] (active) and -82.5% [100 µM] (active)
27 | COc1cc2c(c3c1c(=O)c1ccccc1n3C)C=C([N+](=O)[O-])C(C)(C)O2 | 9.29% [100 µM] (active) and -100% [100 µM] (active)
28 | C[C@]12CC[C@@H]3c4ccc(OS(N)(=O)=O)cc4CC[C@H]3[C@@H]1CCC2=O | 15.4% [100 µM] (inactive) and 44.8% [100 µM] (inactive)
29 | C=C(C)C1CC2(C)C(C)CC(OC(=O)/C(C)=C\C)CC2C(OC(=O)/C(C)=C\C)C1O (centres undefined) | -15.7% [100 µM] (active) and -14.3% [100 µM] (active)
